Records with an inconclusive call do not appear. Entries that show only a call come without a potency. The source made the active and inactive calls. The call rests on the fitted dose curve.
Potency means the concentration at half of the fitted maximal effect.

This experiment is described as follows: Cytotoxicity counterscreen for inhibitors of SARS-CoV-2 cell entry (AID 1645845). Further: nearly all actives have a fitted effect of over 50% in size. To be noted: cell viability (SARS-CoV-2 entry assay cells); series mostly up to 57.1 µM. In outline:
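ATP-content luminescence (ATPLite 1step, 15 min RT) read after 48 h compound exposure of Expi293F cells stably expressing human ACE2; normalized to cells-only wells and media-only wells.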
In general terms: Counterscreens check selectivity or assay interference.
On to `Oc1cccc(-c2nc(N3CCOCC3)c3oc4ncccc4c3n2)c1`, for which the Potency entry is “inactive”.

`COc1nc(-c2ccc3c(c2)OCO3)n(-c2ccc(NC(=O)CSc3ccccc3)cc2)n1`: the Potency entry was “inactive”.

Regarding `O=c1[nH]c(-c2ccc(C(F)(F)F)cc2)nc2c1CSCC2`, the Potency entry is “inactive”.

Take `C=CC(=O)Nc1cc2c(Nc3ccc(F)c(Cl)c3)ncnc2cc1C#CC(C)(C)N1CCN(C)CC1`: the Potency is 25.1 µM (active).

Regarding `Clc1ccccc1CN1CCc2sccc2C1`, the Potency entry was “inactive”.

As to `CC(=O)OCC(=O)[C@@]1(O)[C@H](C)C[C@H]2[C@@H]3C=C(C)C4=Cc5c(cnn5-c5ccccc5)C[C@]4(C)[C@@H]3[C@@H](O)C[C@@]21C`, the Potency result is “inactive”.

For the molecule `S=c1[nH]c2ccccc2s1`, the Potency entry is “inactive”.

In the case of `CN(C)C1CCN(C(=O)c2ccc(NC(=O)Nc3nc(N4CCOCC4)nc(N4CCOCC4)n3)cc2)CC1`, the Potency was 6.31 µM (active).

Regarding `CCCCCCCCCCC(CO)CCCCCCCC` (stereo not drawn), the Potency entry was “inactive”.

As for `COc1ccc(CCN2CCN(CCCc3ccccc3)CC2)cc1OC`, the Potency result was “inactive”.

Regarding `CC(C)(N)C(=O)N[C@H](COCc1ccccc1)C(=O)N1CCC2(CC1)CN(S(C)(=O)=O)c1ccccc12`, the Potency result was “inactive”.

On to `COc1cc2ncn(-c3cc(OCc4ccccc4C(F)(F)F)c(C(N)=O)s3)c2cc1OC`, for which the Potency is 2.51 µM (active).

Turning to `CCCS(=O)(=O)Nc1ccc(F)c(C(=O)c2c[nH]c3ncc(-c4ccc(Cl)cc4)cc23)c1F`, the Potency result is “inactive”.

On to `C[C@@H]1CN(CC(=O)Nc2ccc3c(c2)Cc2cccc(-c4cc(=O)cc(N5CCOCC5)o4)c2S3)C[C@H](C)O1`, for which the Potency is 14.1 µM (active).

Turning to `O=C(c1cc(Cc2n[nH]c(=O)c3ccccc23)ccc1F)N1CCN(C(=O)C2CC2)CC1`, the Potency entry was “inactive”.

Turning to `CS(=O)(=O)Nc1ccc([N+](=O)[O-])cc1Oc1ccccc1`, the Potency result is “inactive”.

`Cc1cnc(-c2cnc(NCCNc3ccc(C#N)cn3)nc2-c2ccc(Cl)cc2Cl)[nH]1`: the Potency entry was “inactive”.

Consider `O=C1C(Cl)=C(NCCN2CCOCC2)C(=O)c2ncccc21`, for which the Potency is 28.2 µM (active).

As to `CCOc1cc2ncc(C#N)c(Nc3ccc(OCc4ccccn4)c(Cl)c3)c2cc1NC(=O)/C=C/CN(C)C`, the Potency entry was “inactive”.

As for `c1ccc2c(-c3cnn4cc(-c5ccc(N6CCNCC6)cc5)cnc34)ccnc2c1`, the Potency was 7.08 µM (active).

Consider `O=C(Nc1cc(C(F)(F)F)cc(C(F)(F)F)c1)c1cc(Cl)ccc1O`, for which the Potency is 1.58 µM (active).

As to `COc1cc(N2CCC(N3CCN(C)CC3)CC2)ccc1Nc1ncc(Cl)c(Nc2ccccc2S(=O)(=O)C(C)C)n1`, the Potency is 31.6 µM (active).

With `CNCc1ccc(-c2[nH]c3cc(F)cc4c3c2CCNC4=O)cc1`, the Potency entry was “inactive”.

(Values after PubChem BioAssay (NCATS).)
